For 20 molecules, growth inhibition results are on record in PubChem BioAssay (NCI).

The nature of assay [1]: NCI Yeast Anticancer Drug Screen. Data for the rad50 strain (AID 155).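 Also: 0% = growth of vehicle-only cultures of the same strain.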 The conditions noted are these: S. cerevisiae rad50 strain growth inhibition; at 50.0 µM; hits give high values. In outline:
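Vehicle-treated cultures provide the reference for the growth inhibition reported for compound-exposed, repair-deficient yeast.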

The nature of assay [2]: NCI Yeast Anticancer Drug Screen. Data for the mec2-1 strain (AID 157). The conditions noted are these: S. cerevisiae mec2-1 strain, at 50.0 µM, hits give high values. The gist of the method:
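Each compound was tested on mec2-1 yeast, a strain altered in DNA damage repair or cell cycle control. Growth inhibition is reported relative to vehicle.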

Assay [3] is described as follows: NCI Yeast Anticancer Drug Screen. Data for the sgs1 mgt1 strain (AID 161).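 Also: 0% = growth of cultures given vehicle only.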 The settings on record: S. cerevisiae sgs1 mgt1 strain, at 50.0 µM, hits give high values. The gist of the method: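 Test agents were incubated with a DNA-repair-mutant yeast strain. Growth was then read and compared against vehicle-treated controls.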
The nature of assay [4]: NCI Yeast Anticancer Drug Screen. Data for the cln2 rad14 strain (AID 165).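 Also: 0% = growth equal to vehicle treated cultures.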 The conditions noted are these: S. cerevisiae cln2 rad14 strain, at 50.0 µM, hits give high values. The gist of the method: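 Test compounds were added to cln2 rad14 yeast cultures; inhibition of growth was then determined by comparison with vehicle treatment.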
Assay [5] in a line: NCI Yeast Anticancer Drug Screen. Data for the bub3 strain (AID 167). The settings on record: S. cerevisiae bub3 mutant strain, at 50.0 µM, hits give high values. The gist of the method:
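Mutant yeast screening strain plus compound; vehicle-treated cultures serve as the 0% inhibition reference.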

Assay [6] can be described thus: NCI Yeast Anticancer Drug Screen. Data for the mlh1 rad18 strain (AID 175). The settings on record: S. cerevisiae mlh1 rad18 strain growth inhibition; at 50.0 µM; hits give high values. The gist of the method:
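Inhibition values reflect reduced growth of mutant yeast versus vehicle-treated controls following compound exposure; the mutations affect DNA damage repair.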

SMILES strings stand for the structures. This is part of a sample that, as a whole, favours compounds with a hit. Of some 79,000 tested, about 15% had one in any assay. A number with no mark means an inactive call. The source made the active and inactive calls. Rule as the data show it: active = growth inhibition above about 70%; inactive = the rest.

With `CCOc1ccccc1Br`, the growth inhibition in assay [1] is -2.05%; in assay [2], 8.65%; in assay [3], -2.05%; in assay [4], -9.8%; in assay [5], 1%; in assay [6], -38.2%.

As to `COC(=O)/C=C/CCCC1CCCCC1`, the growth inhibition is -7.8% in assay [1]; -3.85% in assay [2]; 4.9% in assay [3]; 0.45% in assay [4]; -14.9% in assay [5]; -13.9% in assay [6].

Regarding `CC(=O)Nc1cccc(N=NN(C)C)c1`, the growth inhibition was 14.2% in assay [1]; 14.1% in assay [2]; 39% in assay [3]; 20.5% in assay [4]; 34.4% in assay [5]; 29.6% in assay [6].

Turning to `CC(N)C(=O)NC(C(=O)O)C(C)C` (stereo not given), the growth inhibition in assay [1] was -2.4%; in assay [2] it was -2.55%; in assay [3], -16.1%; in assay [4], -14.7%; in assay [5], 0.3%; in assay [6], -23.4%.

Regarding `COc1ccc(C(=C(I)c2ccccc2)c2ccc(OC)cc2)cc1`, the growth inhibition in assay [1] is -31.6%; in assay [2], -26.4%; in assay [3] it was -11.4%; in assay [4], -15.9%; in assay [5], -25.4%; in assay [6], -18.9%.

For the molecule `CCOC(=O)NC(NC(=O)OCC)c1ccc(Cl)cc1Cl`, the growth inhibition was -11.7% in assay [1]; -4.55% in assay [2]; -11.6% in assay [3]; 5.9% in assay [4]; 7.2% in assay [5]; 7.8% in assay [6].

As for `CCOC(=O)C1/C(=N\N=C2\c3c(nnp3N(CCOS(C)(=O)=O)CCOS(C)(=O)=O)C(C(=O)OCC)C(c3ccc(OC(C)=O)cc3)C2C(=O)OCC)c2c(nnp2N(CCOS(C)(=O)=O)CCOS(C)(=O)=O)C(C(=O)OCC)C1c1ccc(OC(C)=O)cc1` (stereo not given), the growth inhibition in assay [1] was 6.75%; in assay [2] it was -0.05%; in assay [3], -3.85%; in assay [4], 4.25%; in assay [5] it was 10.3%; in assay [6], -4.5%.

With `O=S1c2ccccc2N=C(c2ccc3ccccc3c2)CC1c1ccccc1F` (stereo not given), the growth inhibition in assay [1] is -1.1%; in assay [2], -2.95%; in assay [3], 12.3%; in assay [4], 4.45%; in assay [5], 2.45%; in assay [6], 6.8%.

For the molecule `COC(=O)C1(CC(=O)c2cccc3ccccc23)NC(=S)NC(=O)C1C#N` (stereo not given), the growth inhibition in assay [1] is 0.55%; in assay [2], 15.7%; in assay [3], -17.4%; in assay [4], -13.3%; in assay [5], -0.7%; in assay [6] it was -9.35%.

As for `CCOC(=O)/C(=C\n1c(=S)[nH]c2cc(C)ccc21)C(=O)c1ccccc1`, the growth inhibition in assay [1] was -41.2%; in assay [2], -60.5%; in assay [3], -18.8%; in assay [4] it was 10.8%; in assay [5], -14.2%; in assay [6], -13.5%.

On to `CCOC(=O)c1cnc2cc3c(cc2c1Nc1cccc(C)c1)OCO3`, for which the growth inhibition is -9.9% in assay [1]; -5% in assay [2]; -5.85% in assay [3]; -57.8% in assay [4]; -1.45% in assay [5]; -6% in assay [6].

As to `O=C1CCC=Cc2c(O)ccc(O)c21`, the growth inhibition in assay [1] was 8.65%; in assay [2], -5.25%; in assay [3] it was 17.8%; in assay [4] it was 0.55%; in assay [5] it was -1.1%; in assay [6], 27.9%.

For the molecule `COC(=O)C1=COC(OC2OC(CO)C(O)C(O)C2O)C2C(C)CC(=O)C12` (stereo not given), the growth inhibition was -39.2% in assay [1]; -39% in assay [2]; -22.4% in assay [3]; 20.6% in assay [4]; -29.9% in assay [5]; -20.4% in assay [6].

In the case of `COc1ccc(C(=O)c2ccccc2C)cc1OC`, the growth inhibition in assay [1] is 1.65%; in assay [2] it was 0.1%; in assay [3], -1.15%; in assay [4], 28.1%; in assay [5], 36.5%; in assay [6], 0.15%.

Take `Cc1cccc(C2(C(=O)O)CCCC2)c1`: the growth inhibition in assay [1] was 14.7%; in assay [2] it was -5.2%; in assay [3], 15.9%; in assay [4] it was 39%; in assay [5], 24.3%; in assay [6], 35.4%.

For the molecule `CCN(CC)C(=O)Cn1c2c(c3ccccc31)CCCC2`, the growth inhibition in assay [1] is 33.4%; in assay [2], -30.4%; in assay [3] it was 2.2%; in assay [4], 1.15%; in assay [5] it was -2.6%; in assay [6] it was -11.9%.

Consider `COc1cc2ccc3c[n+]4ccccc4cc3c2cc1OC`, for which the growth inhibition is 9.25% in assay [1]; 14.2% in assay [2]; 19.9% in assay [3]; 19.4% in assay [4]; 20.2% in assay [5]; 14% in assay [6].

Regarding `CN(CC(=O)O)c1ncc2c(n1)-c1ccccc1OC2c1ccccc1` (stereo not given), the growth inhibition was 21.9% in assay [1]; 19.6% in assay [2]; 44.5% in assay [3]; 47% in assay [4]; 28.9% in assay [5]; 67.8% in assay [6].

For `COC[C@H]1C(=O)NCC(=O)N2N=CCC[C@H]2C(=O)N(O)[C@H](C)C(=O)O[C@@H](C(C)C)[C@H](NC(=O)[C@@](C)(O)[C@]2(O)CC[C@@H](CC(C)C)[C@H](C)O2)C(=O)N2NCCC[C@@H]2C(=O)N1O`, the growth inhibition is 91.8% (active) in assay [1]; 93.6% (active) in assay [2]; 93.7% (active) in assay [3]; 91.2% (active) in assay [4]; 93.2% (active) in assay [5]; 92.1% (active) in assay [6].

Regarding `CN(N)c1cnn(-c2ccccc2)c(=O)c1Cl`, the growth inhibition is -37.2% in assay [1]; -48% in assay [2]; -22.1% in assay [3]; 19.4% in assay [4]; 21.4% in assay [5]; -36.6% in assay [6].
